A short description of assay [1]: Tanguay_ZF_120hpf_MORT_legacy: (Legacy) Oregon State University Tanguay Lab 120 Hour Post-fertilization zebrafish Assay for Mortality (AID 2283633).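 On AC50: fitted as increase in binary mortality versus DMSO negative control.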 The method in brief:
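Brightfield scoring of embryo death (binary) at 24 and 120 hpf; static exposure 6–120 hpf, 28C, sealed and foil-covered. Pronase-dechorionated 5D wild-type larvae, single embryo per well. DMSO 0.64% v/v; trimethyltin chloride 5uM positive control.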

A short description of assay [2]: Tanguay_ZF_120hpf_YSE_legacy: (Legacy) Oregon State University Tanguay Lab 120 Hour Post-fertilization zebrafish Assay for Yolk Sac Edema (AID 2283634). The method in brief: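 Binary brightfield scoring of yolk sac edema at 120 hpf; DMSO baseline, gain-of-signal fitting. Dechorionated 5D larvae, one per well, static exposure 6–120 hpf, 28C, 0.64% DMSO. Dead embryos not scored.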

The nature of assay [3]: Tanguay_ZF_120hpf_AXIS_legacy: (Legacy) Oregon State University Tanguay Lab 120 Hour Post-fertilization zebrafish Assay for Body Axis Malformation (AID 2283635). An outline of the steps: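 Embryos: 5D wild-type, pronase-dechorionated 4 hpf; static exposure 6–120 hpf, 28C, sealed, dark, 1 embryo/well, 0.64% DMSO. 120 hpf axis malformation scored present/absent; dead embryos excluded. Analysed as gain of signal vs DMSO.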

Assay [4] can be described thus: Tanguay_ZF_120hpf_SNOU_legacy: (Legacy) Oregon State University Tanguay Lab 120 Hour Post-fertilization zebrafish Assay for Snout Malformation (AID 2283637). The method in brief:
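Binary snout-malformation call at 120 hpf in wild-type 5D embryos, chorion removed by pronase, under static exposure from 6 hpf at 28C (0.64% DMSO). Embryos dying by 24 or 120 hpf excluded.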

Assay [5] can be described thus: Tanguay_ZF_120hpf_OTIC_legacy: (Legacy) Oregon State University Tanguay Lab 120 Hour Post-fertilization zebrafish Assay for Otic Vesicle Malformation (AID 2283639). An outline of the steps:
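Wild-type zebrafish larvae, whole-embryo exposure from early stage to 120 hpf at 28C. Binary brightfield scoring of otic vesicle morphology, fitted in the positive direction against the DMSO baseline.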

The nature of assay [6]: Tanguay_ZF_120hpf_PE_legacy: (Legacy) Oregon State University Tanguay Lab 120 Hour Post-fertilization zebrafish Assay for Pericardial Edema (AID 2283640). The method in brief: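 Static waterborne exposure, 5D wild-type embryos, 28C, to 120 hpf; final DMSO 0.64% (vol/vol). Binary PE call at 120 hpf by brightfield; fitted upward vs DMSO baseline. 5uM trimethyltin chloride as positive control.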

A short description of assay [7]: Tanguay_ZF_120hpf_BRAI_legacy: (Legacy) Oregon State University Tanguay Lab 120 Hour Post-fertilization zebrafish Assay for Brain Malformation (AID 2283641). The method in brief:
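Read-out: binary brain morphology call at 120 hpf (brightfield), fitted in gain-of-signal direction vs DMSO. Wild-type Tropical 5D embryos, static exposure, 28C, 0.64% DMSO final; 5uM trimethyltin chloride as positive control.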

Assay [8] in a line: Tanguay_ZF_120hpf_SOMI_legacy: (Legacy) Oregon State University Tanguay Lab 120 Hour Post-fertilization zebrafish Assay for Somite Malformation (AID 2283647). An outline of the steps: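 Binary brightfield scoring of somite defects at 120 hpf in 5D wild-type larvae; one dechorionated embryo per well, static exposure from 6 hpf, 28C, sealed and dark. Final DMSO 0.64%; trimethyltin chloride 5uM positive control.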

Assay [9] is described as follows: Tanguay_ZF_120hpf_CFIN_legacy: (Legacy) Oregon State University Tanguay Lab 120 Hour Post-fertilization zebrafish Assay for Caudal Fin Malformation (AID 2283649). The method in brief: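 Dechorionated 5D wild-type zebrafish, static exposure 6–120 hpf, 28C, sealed and dark, 0.64% v/v DMSO final. Binary fin-malformation call at 120 hpf, brightfield; gain of signal vs DMSO baseline.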

Assay [10] in a line: Tanguay_ZF_120hpf_PIG_legacy: (Legacy) Oregon State University Tanguay Lab 120 Hour Post-fertilization zebrafish Assay for Pigmentation Malformation (AID 2283650). An outline of the steps: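 Pigment malformation recorded as a binary call at 120 hpf in zebrafish (Tropical 5D) exposed singly from 6 hpf after pronase dechorionation. Static, sealed, 28C exposure, 0.64% DMSO; mortality excludes scoring; positive-direction fit against DMSO.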

The nature of assay [11]: Tanguay_ZF_120hpf_CIRC_legacy: (Legacy) Oregon State University Tanguay Lab 120 Hour Post-fertilization zebrafish Assay for Circulatory Malformation (AID 2283651). The method in brief: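 Binary circulatory-malformation call at 120 hpf via brightfield imaging, relative to DMSO controls. Embryos (5D strain, chorion removed) received static, light-shielded exposure at 28C.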

Assay [12] can be described thus: Tanguay_ZF_120hpf_SWIM_legacy: (Legacy) Oregon State University Tanguay Lab 120 Hour Post-fertilization zebrafish Assay for Swim Bladder Malformation (AID 2283654).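 Further: swim bladder malformation in each larva scored yes or no under brightfield.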 An outline of the steps: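 Scoring is binary for swim bladder defects at 120 hpf, by brightfield inspection of zebrafish larvae. Embryos were exposed singly from 6 hpf after pronase dechorionation, at 28C with 0.64% DMSO; mortality excluded scoring.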

Assay [13] can be described thus: Tanguay_ZF_120hpf_TRUN_legacy: (Legacy) Oregon State University Tanguay Lab 120 Hour Post-fertilization zebrafish Assay for Truncated Body (AID 2283655). An outline of the steps:
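Whole-embryo zebrafish screen: dechorionated 5D embryos, static exposure 6–120 hpf, 28C, sealed foil-covered plates, 0.64% DMSO. Binary truncation call; gain of signal versus DMSO baseline.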

Assay [14] can be described thus: Tanguay_ZF_120hpf_NC_legacy: (Legacy) Oregon State University Tanguay Lab 120 Hour Post-fertilization zebrafish Assay for Notochord and Tail Malformation (AID 2283656). The method in brief: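 Binary notochord-distortion calls, made by brightfield inspection, form the read-out; activity is fitted in the positive direction against DMSO. Exposure ran statically from 6 to 120 hpf at 28C with 0.64% DMSO.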

The nature of assay [15]: Tanguay_ZF_120hpf_EYE_legacy: (Legacy) Oregon State University Tanguay Lab 120 Hour Post-fertilization zebrafish Assay for Eye Malformation (AID 2283636).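 Further: binary presence or absence of eye malformation scored by brightfield in 120 hpf larvae.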 An outline of the steps: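 Binary brightfield scoring of eye defects at 120 hpf after static exposure from 6 hpf of single pronase-dechorionated wild-type embryos (28C, 0.64% DMSO). Non-mortality endpoints omitted where embryos died; fit vs DMSO.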

A short description of assay [16]: Tanguay_ZF_120hpf_PFIN_legacy: (Legacy) Oregon State University Tanguay Lab 120 Hour Post-fertilization zebrafish Assay for Pectoral Fin Malformation (AID 2283648).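 Further: each larva judged yes or no for fin defect by brightfield with dead larvae skipped.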 The method in brief: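 Pectoral fin malformation was recorded as a binary endpoint at 120 hpf in wild-type Tropical 5D larvae, which had been dechorionated and exposed statically from 6 hpf at 28C in 0.64% DMSO. Dead embryos were excluded.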

Assay [17] is described as follows: Tanguay_ZF_120hpf_JAW_legacy: (Legacy) Oregon State University Tanguay Lab 120 Hour Post-fertilization zebrafish Assay for Jaw Malformation (AID 2283638). The method in brief: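 Binary jaw-malformation calls at 120 hpf by brightfield imaging; DMSO (0.64% v/v) = baseline. Embryos: 5D wild-type, pronase-dechorionated, one per well from 6 hpf, static exposure, 28C, sealed, dark.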

The structures appear in SMILES notation. Inconclusive results are not listed. Calls of active or inactive are those of the source. How the source made its calls: active means hit-call score of the fitted dose curve at least 0.9, where 1 is the maximum; inconclusive means response in the unintended direction; inactive means score below 0.9.

For `OCC(CO)n1cnc(-c2ccc(F)cc2)c1-c1ccnc(Oc2ccccc2)n1`, the outcome in [1], in assay [2], in [3], in assay [4], in assay [5] and in [6] was inactive. The molecule was classed as inactive in assay [7], in [8], in [9], in assay [10], in [11] and in assay [12]. Also, the call in assay [13] and in [14] was inactive.

`O=C(N[C@@H](c1ccccc1)[C@@H]1CCCCN1)c1cccc(C(F)(F)F)c1Cl`: the AC50 in [1] was 26.6 µM (active). Further, the molecule was called inactive in assay [2], in assay [3], in assay [15], in assay [4], in assay [6] and in [8]. For the same molecule, the result in [16], in assay [9], in assay [10], in assay [11], in [13] and in [14] was inactive.

With `O=C(O)c1cccnc1`, the molecule was classed as inactive in [1], in assay [2], in [3], in [15], in assay [4] and in assay [5]. Also, the molecule was classed as inactive in assay [6], in assay [8], in assay [16], in assay [11], in [12] and in assay [13]. Besides, the result in [14] was inactive.

For `O=C(O)CC(O)(CC(=O)O)C(=O)O`, the molecule was called inactive in assay [1], in assay [2], in [3], in [15], in assay [17] and in assay [5]. The molecule was classed as inactive in [6], in [7], in assay [8], in assay [16], in assay [9] and in [11]. Moreover, the outcome in [12], in assay [13] and in assay [14] was inactive.

In the case of `C/C=C/C=C/C(=O)O`, the outcome in assay [1], in assay [3], in assay [15], in assay [4], in [6] and in [8] was inactive. The result in [16], in [9], in assay [10], in assay [11], in assay [12] and in assay [14] was inactive.

As for `CC(=O)O`, the molecule was called inactive in [1], in assay [2], in [3], in assay [15], in assay [5] and in [6]. Further, the molecule was classed as inactive in assay [8], in assay [11], in assay [12], in assay [13] and in assay [14].

As for `O=Cc1ccccc1C=O`, in [1], the AC50 is 4.42 µM (active). The outcome in assay [2], in assay [3], in [15], in assay [4], in assay [5] and in assay [6] was inactive. The outcome in assay [7], in [8], in assay [9], in [11], in [13] and in assay [14] was inactive.

Consider `CCCCCCCCCCCCCCCCO`, for which the outcome in assay [1], in [2], in assay [3], in [15], in assay [4] and in [6] was inactive. Further, the outcome in assay [8], in assay [16], in assay [9], in [11], in assay [12] and in [13] was inactive. For the same molecule, the result in assay [14] was inactive.

Consider `CC(=O)[C@@]1(O)CC[C@H]2[C@@H]3CCC4=CC(=O)CC[C@]4(C)[C@H]3CC[C@@]21C`, for which the call in assay [1], in assay [2], in assay [3], in assay [15], in [4] and in assay [5] was inactive. Moreover, the call in assay [6], in [7], in assay [8], in [16], in assay [9] and in assay [11] was inactive. The call in assay [12], in [13] and in assay [14] was inactive.

Turning to `CC(C)c1cccc(C(C)C)c1`, the outcome in assay [1], in assay [3], in [15], in assay [6], in assay [9] and in assay [10] was inactive. Further, the molecule was called inactive in [11], in assay [13] and in assay [14].

Regarding `Cn1cnc2c1c(=O)[nH]c(=O)n2C`, the call in assay [1], in assay [2], in assay [3], in assay [15], in assay [4] and in assay [17] was inactive. Also, the call in [7], in [8], in assay [16], in assay [11], in assay [12] and in assay [14] was inactive.

Turning to `Nc1nc(=S)c2[nH]cnc2[nH]1`, the molecule was classed as inactive in assay [1], in [2], in assay [3], in [15], in assay [4] and in assay [6]. Besides, the molecule was classed as inactive in assay [16], in assay [9], in assay [10], in assay [12], in [13] and in assay [14].

Take `CC(=O)CC(c1ccccc1)c1c(O)c2ccccc2oc1=O` (configuration not stated): the molecule was called inactive in [1], in assay [2], in assay [3], in assay [17], in assay [8] and in assay [16]. Also, the outcome in [9], in assay [10], in assay [11], in assay [12] and in assay [13] was inactive.

With `O=C(Oc1ccccc1)c1cccc(C(=O)Oc2ccccc2)c1`, the outcome in [1], in assay [2], in [3], in assay [15], in [4] and in assay [6] was inactive. Also, the outcome in [8], in assay [16], in [9], in assay [11], in assay [12] and in [13] was inactive. In [14], the outcome was inactive.

Regarding `CC(=O)OCC(COC(C)=O)OC(C)=O`, the call in assay [1], in assay [2], in assay [15], in [4], in [17] and in assay [5] was inactive. Besides, the molecule was called inactive in assay [6], in assay [8], in assay [16], in [9], in [11] and in assay [12]. Also, the call in assay [14] was inactive.

`CC(C)OC(=O)C(C)(C)Oc1ccc(C(=O)c2ccc(Cl)cc2)cc1`: the call in [1], in assay [15], in [6], in assay [9], in [10] and in assay [11] was inactive. Besides, the call in [12] and in assay [13] was inactive.

The AC50 is the concentration at which the activity in the assay is half-maximal.

The values above are taken from PubChem BioAssay (EPA / NIEHS).
